Measured values: PMC12820563, “FoxP3 forms a head-to-head dimer in vivo and stabilizes its multimerization on adjacent microsatellites”
Whole data set: some 16,000 sequences, median “rpm ratio (pull-down/input)” near 0.94, cut for the highest 2% near 1.7. Many of the other results were omitted from the sample, so the highest values are more common in it than they were.

These sequences were tested against T1, MBP-FoxP1dN (Mus musculus, UniProt P58462 326-579) (assay: PD-seq (MBP pull-down with sequencing); 20 mM Tris-HCl pH 7.5, 100 mM NaCl, 1.5 mM MgCl2, 0.4 uM protein, 0.1 uM dsDNA library, 30 min, room temperature, amylose pull-down; high values mean tight binding). Conditions: protein: recombinant; tags: His6-MBP; chain copies: 2; dsDNA, one strand shown.
T1 sequence: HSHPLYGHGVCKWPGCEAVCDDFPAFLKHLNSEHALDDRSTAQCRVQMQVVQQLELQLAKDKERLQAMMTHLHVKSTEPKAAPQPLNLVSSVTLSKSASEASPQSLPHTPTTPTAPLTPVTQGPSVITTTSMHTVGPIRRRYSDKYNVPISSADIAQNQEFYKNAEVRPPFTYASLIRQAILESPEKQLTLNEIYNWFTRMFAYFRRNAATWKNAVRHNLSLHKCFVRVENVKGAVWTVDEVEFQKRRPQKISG
Summary of the method: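 Amylose resin was used to capture complexes formed during 30 min at room temperature in Tris pH 7.5 buffer with NaCl and MgCl2 between 0.4 µM His6-MBP-tagged mouse FoxP3 or FoxP1 fragment lacking the N-terminus, expressed in E. coli, and 0.1 µM Klenow-filled double-stranded degenerate DNA library. After three washes, the DNA was released with proteinase K, barcoded by PCR and sequenced on Illumina. Binding is pooled-replicate reads-per-million enrichment, pull-down over input.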
With “GATGATTGTTCTCCCAGCTGATGAATTCCTCAGATCGAGTAAACAAATTTTCCTAATCTTTCTGTTCAAGCGCCATCTAC” the binding signal was 0.761 RPM ratio (pull-down/input).
With “GATGATTGTTCTCCCAGCTGATGAATTACAGTTGTCGAGTAAACAAATTTTCCTAATCTTTCTGTTCAAGCGCCATCTAC” the binding signal was 1.46 RPM ratio (pull-down/input).
“GATGATTGTTCTCCCAGCTGATGAATTGTGCTGCTCGAGTAAACAAATTTTCCTAATCTTTCTGTTCAAGCGCCATCTAC” was tested, and the binding signal was 0.988 RPM ratio (pull-down/input).
With “GATGATTGTTCTCCCAGCTGATGAATTTGCTATTTCGAGTAAACAAATTTTCCTAATCTTTCTGTTCAAGCGCCATCTAC” the binding signal was 1.17 RPM ratio (pull-down/input).
With “GATGATTGTTCTCCCAGCTGATGAATTAATTTCCTCGAGTAAACAAATTTTCCTAATCTTTCTGTTCAAGCGCCATCTAC” the binding signal was 0.884 RPM ratio (pull-down/input).
In the case of “GATGATTGTTCTCCCAGCTGATGAATTGGTCTGGTCGAGTAAACAAATTTTCCTAATCTTTCTGTTCAAGCGCCATCTAC”, the binding signal is reported as 0.807 RPM ratio (pull-down/input).
“GATGATTGTTCTCCCAGCTGATGAATTACATATATCGAGTAAACAAATTTTCCTAATCTTTCTGTTCAAGCGCCATCTAC” was tested, and the binding signal was 1.34 RPM ratio (pull-down/input).
With “GATGATTGTTCTCCCAGCTGATGAATTTGAACTTTCGAGTAAACAAATTTTCCTAATCTTTCTGTTCAAGCGCCATCTAC” the binding signal was 0.845 RPM ratio (pull-down/input).
In the case of “GATGATTGTTCTCCCAGCTGATGAATTTATGTTATCGAGTAAACAAATTTTCCTAATCTTTCTGTTCAAGCGCCATCTAC”, the binding signal is reported as 2.22 RPM ratio (pull-down/input).
“GATGATTGTTCTCCCAGCTGATGAATTTGTGTAATCGAGTAAACAAATTTTCCTAATCTTTCTGTTCAAGCGCCATCTAC” was tested, and the binding signal was 1.97 RPM ratio (pull-down/input).
With “GATGATTGTTCTCCCAGCTGATGAATTGATGACATCGAGTAAACAAATTTTCCTAATCTTTCTGTTCAAGCGCCATCTAC” the binding signal was 1.34 RPM ratio (pull-down/input).
“GATGATTGTTCTCCCAGCTGATGAATTATTAGTATCGAGTAAACAAATTTTCCTAATCTTTCTGTTCAAGCGCCATCTAC” was tested, and the binding signal was 1.46 RPM ratio (pull-down/input).
In the case of “GATGATTGTTCTCCCAGCTGATGAATTGCAAAGCTCGAGTAAACAAATTTTCCTAATCTTTCTGTTCAAGCGCCATCTAC”, the binding signal is reported as 1.09 RPM ratio (pull-down/input).
“GATGATTGTTCTCCCAGCTGATGAATTATAATTATCGAGTAAACAAATTTTCCTAATCTTTCTGTTCAAGCGCCATCTAC” was tested, and the binding signal was 1.37 RPM ratio (pull-down/input).
“GATGATTGTTCTCCCAGCTGATGAATTTTCTAATTCGAGTAAACAAATTTTCCTAATCTTTCTGTTCAAGCGCCATCTAC” was tested, and the binding signal was 1.05 RPM ratio (pull-down/input).
With “GATGATTGTTCTCCCAGCTGATGAATTTCTTCTTTCGAGTAAACAAATTTTCCTAATCTTTCTGTTCAAGCGCCATCTAC” the binding signal was 1.01 RPM ratio (pull-down/input).
For “GATGATTGTTCTCCCAGCTGATGAATTTGTCTTCTCGAGTAAACAAATTTTCCTAATCTTTCTGTTCAAGCGCCATCTAC”, the binding signal was 1.16 RPM ratio (pull-down/input).
With “GATGATTGTTCTCCCAGCTGATGAATTTTACATATCGAGTAAACAAATTTTCCTAATCTTTCTGTTCAAGCGCCATCTAC” the binding signal was 0.97 RPM ratio (pull-down/input).
For “GATGATTGTTCTCCCAGCTGATGAATTCACCGCCTCGAGTAAACAAATTTTCCTAATCTTTCTGTTCAAGCGCCATCTAC”, the binding signal was 0.899 RPM ratio (pull-down/input).
“GATGATTGTTCTCCCAGCTGATGAATTATACCTCTCGAGTAAACAAATTTTCCTAATCTTTCTGTTCAAGCGCCATCTAC” was tested, and the binding signal was 0.896 RPM ratio (pull-down/input).
In the case of “GATGATTGTTCTCCCAGCTGATGAATTCCCTGTTTCGAGTAAACAAATTTTCCTAATCTTTCTGTTCAAGCGCCATCTAC”, the binding signal is reported as 0.907 RPM ratio (pull-down/input).
With “GATGATTGTTCTCCCAGCTGATGAATTGCGAATATCGAGTAAACAAATTTTCCTAATCTTTCTGTTCAAGCGCCATCTAC” the binding signal was 1.17 RPM ratio (pull-down/input).
In the case of “GATGATTGTTCTCCCAGCTGATGAATTGACCGAGTCGAGTAAACAAATTTTCCTAATCTTTCTGTTCAAGCGCCATCTAC”, the binding signal is reported as 0.835 RPM ratio (pull-down/input).
With “GATGATTGTTCTCCCAGCTGATGAATTTGGCGTCTCGAGTAAACAAATTTTCCTAATCTTTCTGTTCAAGCGCCATCTAC” the binding signal was 0.85 RPM ratio (pull-down/input).
In the case of “GATGATTGTTCTCCCAGCTGATGAATTACGTAAATCGAGTAAACAAATTTTCCTAATCTTTCTGTTCAAGCGCCATCTAC”, the binding signal is reported as 1.34 RPM ratio (pull-down/input).
“GATGATTGTTCTCCCAGCTGATGAATTTGTATTATCGAGTAAACAAATTTTCCTAATCTTTCTGTTCAAGCGCCATCTAC” was tested, and the binding signal was 2.13 RPM ratio (pull-down/input).
With “GATGATTGTTCTCCCAGCTGATGAATTGTCTCCATCGAGTAAACAAATTTTCCTAATCTTTCTGTTCAAGCGCCATCTAC” the binding signal was 1.11 RPM ratio (pull-down/input).
With “GATGATTGTTCTCCCAGCTGATGAATTCAGGGCTTCGAGTAAACAAATTTTCCTAATCTTTCTGTTCAAGCGCCATCTAC” the binding signal was 0.881 RPM ratio (pull-down/input).
In the case of “GATGATTGTTCTCCCAGCTGATGAATTCCAAGGATCGAGTAAACAAATTTTCCTAATCTTTCTGTTCAAGCGCCATCTAC”, the binding signal is reported as 0.795 RPM ratio (pull-down/input).
For “GATGATTGTTCTCCCAGCTGATGAATTATGTTCGTCGAGTAAACAAATTTTCCTAATCTTTCTGTTCAAGCGCCATCTAC”, the binding signal was 1.06 RPM ratio (pull-down/input).
With “GATGATTGTTCTCCCAGCTGATGAATTTTTTTGATCGAGTAAACAAATTTTCCTAATCTTTCTGTTCAAGCGCCATCTAC” the binding signal was 0.955 RPM ratio (pull-down/input).
In the case of “GATGATTGTTCTCCCAGCTGATGAATTTTTGATATCGAGTAAACAAATTTTCCTAATCTTTCTGTTCAAGCGCCATCTAC”, the binding signal is reported as 1.17 RPM ratio (pull-down/input).
In the case of “GATGATTGTTCTCCCAGCTGATGAATTAGCTCGGTCGAGTAAACAAATTTTCCTAATCTTTCTGTTCAAGCGCCATCTAC”, the binding signal is reported as 0.829 RPM ratio (pull-down/input).
